The text below walks through data of PubChem BioAssay (NCI).

Experiment in all cases: NCI-60 one-dose screen, 48 h (100 = growth as untreated, 0 = no growth, -100 = all killed)
Holding throughout (conditions): 10 µM

For test [1], the system named is DU-145 prostate.
Test [2] has as its system K-562 leukemia.
In test [3] the test system is MALME-3M melanoma.
Test [4] has as its system MDA-MB-231 breast.
The subject of test [5] is RXF 393 renal.
Test [6] concerns SF-268 CNS.
Test [7] relates to SF-295 CNS.
Test [8] concerns SF-539 CNS.
The test system of test [9] is UACC-257 melanoma.
In test [10] the test system is M14 melanoma.
Test [11] has as its system HCT-15 colon.
In test [12] the test system is HT29 colon.
Test [13] concerns SNB-75 CNS.
The subject of test [14] is SNB-19 CNS.
The test system of test [15] is U251 CNS.
For test [16], the system named is PC-3 prostate.
In test [17] the test system is SK-MEL-5 melanoma.
Test [18] relates to UACC-62 melanoma.
The test system of test [19] is LOX IMVI melanoma.
Test [20] deals with SK-MEL-28 melanoma.

The panel holds about 83,000 compounds, 20% with a hit somewhere; the sample as a whole holds those more often.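 Single-dose data. Exposure time 48 hours. Values below 10 considered active.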 A number with no mark means an inactive call. Calls of active or inactive are those of the source.

As to `CC[C@@H](C(=O)[C@H](C)[C@H](O)[C@@H](C)[C@H]1O[C@H]([C@@H](CC)C(=O)N(CC)CC)CC[C@H]1C)C1O[C@]2(C=C[C@@H](O)[C@]3(CC[C@@](C)([C@H]4CC[C@](O)(CC)[C@H](C)O4)O3)O2)[C@H](C)C[C@@H]1C` (stereo not given in full), the growth in test [1] is 55.1%; in [2] it was 16.2%; in [3], -20.1% (active); in test [4] it was 15.9%; in test [5], 14%; in test [6], 42.1%. Besides, the growth in [7] is -6.82% (active); in test [8], 38.2%; in test [9], 12.4%; in test [10], 11.7%; in [11] it was 9.17% (active); in test [12], 13.8%. Moreover, the growth in [13] was 6.47% (active); in test [14] it was 12.8%; in test [15], 24.2%; in [16] it was 3.64% (active); in [17] it was -74.7% (active); in [18] it was 14.3%. Further, the growth in [19] was 31%; in test [20], 27%.

`Cc1ccc(NCCNCC(C)(C)O)c2c(=O)c3ccc(Cl)cc3sc12`: the growth in test [1] is 5.67% (active); in test [2], -63.1% (active); in test [3], -71.8% (active); in [4] it was -36.9% (active); in [5] it was 24.2%; in test [6], 39.4%. The growth is 74.1% in test [7]; 69.8% in [8]; 78.5% in test [9]; -78.7% (active) in [10]; -7.39% (active) in test [11]; -73.1% (active) in test [12]. For the same compound, the growth in [13] is 76.1%; in test [14], 46.2%; in test [15] it was -74.5% (active); in test [16], 36.8%; in test [17], 44.2%; in [18], -66.6% (active). Further, the growth in test [19] is -92.6% (active); in test [20], -60% (active).

Take `COc1cc(-c2nc3ccccc3o2)cc(CN2CCCCC2)c1O`: the growth is 12.9% in test [1]; 32.7% in [2]; 28.9% in test [3]; 70.9% in test [4]; 94.8% in test [5]; 68.2% in test [6]. The growth in test [7] is 32.5%; in test [8], 83.5%; in test [9], 75.2%; in test [10] it was 34.9%; in test [11], 41.4%; in test [12], 87.2%. Further, the growth in test [13] was 57.6%; in [14], 83.3%; in test [15], 47.5%; in [16], 41.8%; in test [17], -83.3% (active); in test [18] it was -15.3% (active). Moreover, the growth in test [19] is -18.6% (active); in test [20], 59.5%.

Consider `COc1cc2cc(Oc3ccc(NC(=O)c4cccc(C(F)(F)F)c4)cc3)c(C)nc2cc1OC`, for which the growth in test [1] was 52.9%; in [2], 23.8%; in test [3] it was 47.5%; in [4] it was 33.3%; in test [5], 54%; in [6], 62.9%. For the same compound, the growth in test [7] is 8.94% (active); in [8] it was 60%; in test [9] it was 44.9%; in test [10], 16.1%; in test [11], 38.3%; in test [12] it was 31.3%. Also, the growth was 68.4% in test [13]; 58.8% in test [14]; 19.5% in [15]; 9.54% (active) in test [16]; 2.78% (active) in [17]; 29.3% in test [18]. Besides, the growth is 45.8% in test [19] and 71.4% in test [20].

As to `O=C(Nc1ccc(NS(=O)(=O)c2ccc(F)cc2)cc1)C12CC3CC(CC(C3)C1)C2`, the growth in [1] is 103%; in [2], 74.7%; in test [3], 87.1%; in test [4], 96.2%; in test [5], 105%; in test [6], 97.4%. For the same compound, the growth was 91.2% in test [7]; 106% in test [8]; 91.6% in test [9]; 96.6% in test [10]; 86.8% in test [11]; 89.6% in test [12]. Further, the growth in test [13] was 90%; in test [14] it was 93.7%; in test [15], 91.3%; in test [16], 78.8%; in [17], 93.9%; in test [18], 92.4%. Moreover, the growth in test [19] was 92.2%; in test [20], 99.9%.

For the compound `COc1cccc(CNc2cccc3cn[nH]c23)c1O`, the growth was 100% in [1]; 126% in [2]; 88.3% in test [3]; 72.8% in [4]; 113% in test [5]; 106% in test [6]. Moreover, the growth in test [7] is 108%; in [8] it was 94.7%; in test [9], 99%; in test [10], 98.7%; in test [11], 93.4%; in test [12] it was 99.7%. Moreover, the growth in [13] was 82%; in test [14], 96.5%; in test [15], 92.9%; in [16], 84.5%; in [17], 82.2%; in [18] it was 85.6%. In addition, the figures for the growth in [19] and in [20] were 90.4% and 100%, respectively.

In the case of `COc1ccc(/C=C2/SC(=S)NC2=O)c(OC)c1OC`, the growth is 97.9% in [1]; 84% in [2]; 65.7% in test [3]; 62.7% in test [4]; 81.5% in test [5]; 80.5% in test [6]. The growth in [7] was 76.5%; in [8], 83.2%; in test [9], 88.9%; in test [10], 87.4%; in [11], 75.6%; in test [12], 98.3%. The growth was 77.8% in test [13]; 88.2% in test [14]; 83.5% in [15]; 75.6% in test [16]; 73.8% in [17]; 68.6% in [18]. The growth in [19] is 65.9%; in test [20], 86.9%.

On to `CC(=O)Nc1ccc2c(c1)C(=O)c1cccc(C(=O)O)c1-2`, for which the growth is 116% in test [1]; 115% in [2]; 148% in test [3]; 112% in test [4]; 109% in test [5]; 104% in test [6]. Also, the growth was 100% in test [7]; 106% in test [8]; 105% in test [9]; 107% in test [10]; 107% in test [11]; 115% in [12]. In addition, the growth in [13] was 91%; in test [14] it was 101%; in test [15], 108%; in test [16], 99.5%; in test [17], 95.5%; in test [18] it was 109%. The results for the growth in [19] and in [20] were 109% and 97.9%, respectively.
